The values that follow come from PubChem BioAssay AID624309 (Sanford-Burnham Center for Chemical Genomics, 2012).

SMILES strings stand for the structures. The whole screen tested about 2,000 compounds, of which about 260 (13%) were called active. The list is a sample of the results. Values without a mark were called inactive. Cut-off read from the data, not from the text of the source: active = inhibition mostly above about 42% (no sharp cut-off); inactive = mostly below about 42%.

The test system of the assay is Nicotinate mononucleotide adenylyltransferase NadD (Staphylococcus aureus N315). Briefly: inhibitors of S. aureus NadD, confirmation, biochemical, colorimetric, single concentration (AID 624309). The note with it: purified S. aureus NadD, colorimetric enzyme assay; at 20 µM; hits give high values.
In the case of `O=C(Nc1ccc(S(=O)(=O)Nc2nccs2)cc1)c1cc(-c2ccncc2)nc2ccccc12`, the inhibition (in general, the drop in the measured response relative to a control, in per cent) was 44.5% (active).

On to `O=C(Nc1cccc(-c2nc3ccccc3[nH]2)c1)c1ccc(C(=O)Nc2cccc(-c3nc4ccccc4[nH]3)c2)cc1`, for which the inhibition is 34.9%.

In the case of `O=C1Nc2cc(C(=O)N3CCN(c4ccc(F)cc4)CC3)ccc2NC1CSCc1cccc(F)c1` (centres undefined), the inhibition is 41.8%.

As to `C#Cc1cc(N2CCN(C(=O)c3ccoc3)CC2)n2nc(-c3cccc(Cl)c3)cc2n1`, the inhibition was 25.9%.

As for `Cn1c2ccccc2c(=O)c2c(=O)n(Cc3ccco3)c(COc3ccccc3)nc21`, the inhibition is 10.4%.

For the compound `COc1cccc2sc(NNC(=O)c3nc4ccccc4s3)nc12`, the inhibition was 43.7%.

Take `C/C(=N\NC(=O)CNc1cccc2ccccc12)c1ccc(Br)s1`: the inhibition was 8.07%.

Regarding `CCOc1ccc(CCN2C(=S)N([C@@H](CC(C)C)CN3CCC[C@@H]3CN3C(=S)NC[C@@H]3Cc3ccc(O)cc3)C[C@@H]2Cc2ccc(O)cc2)cc1`, the inhibition is 29.1%.

Turning to `Cc1ccc(/C=C/C(=O)Nc2ccc([N+](=O)[O-])c(NC(=O)/C=C/c3ccc(C)o3)c2)o1`, the inhibition was 60.6% (active).

For the compound `CCCCCCc1cc2cc(-c3nnc(-c4ccccc4)o3)c(=O)oc2cc1O`, the inhibition was -1.61%.

As for `CCOc1ccc(NC(=O)c2ccc(NC(=O)COC(=O)c3ccc(NC(=O)CC#N)cc3)cc2)cc1`, the inhibition is 15.8%.

`CCOC(=O)C1=C(C)Nc2sc(C(=O)c3ccc(Br)cc3)c(N)c2C1c1ccc(C(=O)OC)cc1` (centres undefined): the inhibition was 8.7%.

With `O=C(COc1ccc([N+](=O)[O-])cc1)Nc1ccc(N2CCCC2)cc1`, the inhibition was -0.14%.

`COc1ccc(NS(=O)(=O)c2cc(NC(=O)CC(=O)c3ccc([N+](=O)[O-])cc3)ccc2C)cc1`: the inhibition was 28.1%.

As to `COc1cccc(OCc2cc(/C=N/NC(=O)c3nc(Cl)c(Cl)c(N)c3Cl)ccc2OC)c1`, the inhibition was 25.3%.

Turning to `CC(C)CC1C(=O)N(Cc2cn(Cc3ccco3)nn2)CCS(=O)(=O)N1Cc1ccc(-c2ccc(Cl)c(Cl)c2)cc1` (centres undefined), the inhibition was 35%.

Turning to `COc1ccc(NC(=O)/C(C#N)=C\c2cc(OC)c(OCc3ccc(C(=O)O)cc3)cc2Br)cc1`, the inhibition is 11%.

Consider `O=C(COc1ccc(/C=N/NC(=O)c2ccc(O)cc2)cc1)Nc1ccc([N+](=O)[O-])cc1`, for which the inhibition is 15.9%.

Turning to `Cc1nn(-c2ccccc2)c(C)c1/C=N/NC(=O)CSc1nc2ccccc2c(=O)n1-c1ccccc1`, the inhibition was 8.17%.

With `Cc1cc(C)c2nc(-c3cccnc3)cc(C(=O)Nc3ccc(S(=O)(=O)Nc4onc(C)c4C)cc3)c2c1`, the inhibition is 64% (active).

Regarding `O=C(Nc1ccc(NC(=O)c2cccs2)cc1)c1ccc2ccccc2c1`, the inhibition was -0.66%.

For `CCC(c1nnnn1Cc1ccco1)N(Cc1cc2cc(OC)ccc2[nH]c1=O)C1CCCCC1` (centres undefined), the inhibition was 14.9%.

Take `Cc1ccc(-c2nc(-c3cccnc3)sc2CC(=O)Nc2ccc(C)c(Cl)c2)cc1`: the inhibition was -1.82%.

Turning to `Cc1cc(O)c(C(=O)/C=C/c2c(F)c(F)c(F)c(F)c2F)c(=O)o1`, the inhibition was 12.9%.

Turning to `Cc1ccc(C(=O)Oc2coc(CSc3nnc(NC(=O)c4cccs4)s3)cc2=O)cc1C`, the inhibition was 13.8%.

Regarding `CCCCCCC(=O)Nc1nc(C)c(-c2csc(Nc3cc(Cl)ccc3OC)n2)s1`, the inhibition was 5.75%.

`COc1ccc(Br)cc1/C=N/Nc1ccc(S(=O)(=O)Nc2ccccc2C(=O)O)cc1[N+](=O)[O-]`: the inhibition was 73.9% (active).

Regarding `Cc1cc(C(=O)CSc2nc(N)cc(=O)[nH]2)c(C)n1CCc1ccc(Cl)cc1`, the inhibition was 21.5%.

In the case of `C[C@H](CO)N1C[C@H](C)[C@H](CN(C)C(=O)Nc2ccc(C(F)(F)F)cc2)Oc2c(NC(=O)c3ccncc3)cccc2C1=O`, the inhibition was 27.5%.

In the case of `COc1ccc(C(=O)/C=C/c2ccc(-c3ccccc3)cc2)cc1CSCC(=O)O`, the inhibition was 46.5%.

With `CCOc1ccc2nc(N3CCCN(C(=O)Nc4ccccc4C)CC3)c(C#N)cc2c1`, the inhibition was -3.08%.

On to `Cc1ccc(NS(=O)(=O)c2ccc(N/N=C/c3ccccc3OCC(=O)O)c([N+](=O)[O-])c2)c(C)c1`, for which the inhibition was 64.9% (active).

In the case of `COc1ccc(Cl)cc1C(=O)NNC(=S)NC(=O)/C=C/c1ccco1`, the inhibition is -2.56%.

With `O=C(NC(Cc1c[nH]c2ccccc12)C(=O)N/N=C/c1ccc(Br)cc1)c1cccs1` (centres undefined), the inhibition is 25.7%.

As to `CC(C)(C)C(=O)Nc1ccc(C(=O)N/N=C/c2ccccc2OC(=O)c2ccc(Cl)cc2Cl)cc1`, the inhibition was 0.49%.

Turning to `NC(=O)c1ccc(NC(=O)COC(=O)c2c3c(nc4ccccc24)/C(=C\c2ccc4c(c2)OCO4)CCC3)cc1`, the inhibition was 45.2%.

Turning to `CCc1ccc(-n2c(=S)sc3c(=O)n(-c4ccccc4OC)c(=S)[nH]c32)cc1`, the inhibition is 5.54%.

Consider `Cc1ccc(Cn2nnc3c(=O)[nH]c(C4CCN(S(=O)(=O)/C=C/c5ccccc5)CC4)nc32)cc1`, for which the inhibition was 37%.

With `Cc1ccc(Cc2cnc(NC(=O)/C(C#N)=C/c3ccc(-c4cccc([N+](=O)[O-])c4)o3)s2)cc1`, the inhibition is 5.75%.

With `C=CC1=C(C(=O)O)N2C(=O)[C@@H](NC(=O)/C(=N/OCC(=O)O)c3csc(N)n3)[C@H]2SC1`, the inhibition was 95.8% (active).

Consider `NC(c1csc(NC(=O)Nc2ccccc2Oc2ccccc2)n1)c1ccccc1Cl` (centres undefined), for which the inhibition was 25.9%.

With `CCCn1c(C)cc(-c2csc(NC(=O)CCc3nc4ccccc4c(=O)[nH]3)n2)c1C`, the inhibition is 25.1%.

For the compound `COc1cccc(-c2nn(-c3ccccc3)cc2/C=C(\C#N)C(=O)NCCCn2ccnc2)c1`, the inhibition is 2.7%.

Turning to `CCC(NC(=O)c1cc(COc2ccc(F)c(F)c2)on1)c1ccncc1` (centres undefined), the inhibition is 2.18%.

With `Cc1noc(/C=C/c2ccco2)c1S(=O)(=O)N1CCC(C(=O)N2CCc3ccccc32)CC1`, the inhibition is 4.7%.

With `O=C(Cc1csc(Nc2nc(=S)[nH]c3ccccc23)n1)NCCCN1CCN(c2cccc(Cl)c2)CC1`, the inhibition was 33.7%.

Take `Cc1ccc(C(=O)COC(=O)c2cccc(N3C(=O)c4c(C)nc5ccccc5c4C3=O)c2)cc1C`: the inhibition is 0.6%.

In the case of `COc1ccc(-n2c(SCC(=O)Nc3sc4c(c3C#N)CCCC4)nnc2-c2ccc(O)cc2)cc1`, the inhibition is 6.59%.

As to `c1ccc(-c2nccc(-c3ccc(-n4cnc5ccccc54)cc3)n2)nc1`, the inhibition was 16.5%.
